In assay [1] the test system is Hepatitis C virus NS3 helicase. Kind of assay: blockers of NS3h binding to DNA – biochemical, fluorescence polarization, NIH Clinical Collection, primary screen (AID 743270; call rule not given here). The following applies: NS3 helicase binding to Cy5-dT15 DNA, stronger effect = higher value, concentration not given here. (Fluorescence polarisation rises when a labelled molecule tumbles more slowly, as on binding a larger partner.)

Assay [2] has as its target Single-stranded DNA-binding protein (Escherichia coli (strain K12)) (UniProt P0AGE0). Kind of assay: SSB-ssDNA binding inhibitors – biochemical, fluorescence polarization, NIH Clinical Collection, counter-screen for HCV NS3 helicase inhibitor project (AID 743271; in the data active means inhibition above about 28%). The settings on record: E. coli SSB-DNA binding, stronger effect = higher value, concentration not given here.
The nature of assay [3]: compounds distorting NS3 helicase fluorescence signal – biochemical, NIH Clinical Collection, artefact control for HCV NS3 helicase inhibitor project (AID 743272; call rule not given here;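 further: HCV NS3 helicase with a Cy5 labelled single stranded DNA probe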). The following applies: fluorescence interference counterscreen, HCV NS3 helicase assay; stronger effect = lower value. Background: A counterscreen serves to expose hits that act by an unwanted route or on another target.
For another assay, the system named is F380Y. Kind of assay: BK channel mutant inhibitors and activators – cell-based, U2OS BacMam, thallium flux, beta subunits, selectivity assay, profiling panel (AID 1259406).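 Further: initial slope of Thallos dye fluorescence rise after thallium is added; log ratio against the mean of 0.3% DMSO vehicle wells on the same plate.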 The settings on record: U2OS BacMam BK variants, at 30 µM.
In the next assay the test system is F380Y/beta2Delta. Described as above. The settings on record: U2OS BacMam BK variants, at 30 µM.
Assay [4] addresses Calcium-activated potassium channel subunit alpha-1 (Homo sapiens) + Leucine-rich repeat-containing protein 26 (Homo sapiens) (UniProt Q12791+Q2I0M4). Described as above. The settings on record: U2OS BacMam BK variants, F380Y/Slo1WT/gamma1, at 30 µM.
The subject of another assay is R275C. The description is as above. The settings on record: U2OS BacMam BK variants, at 30 µM.
The next assay has as its system R275C/beta1. The description is as above. The following applies: U2OS BacMam BK variants, at 30 µM.
In another assay the test system is R275C/beta2Delta. The description is as above. The following applies: U2OS BacMam BK variants, at 30 µM.
The nature of assay [5]: blockers of polyQ-driven CASP3 activation – cell-based (AID 1583). The following applies: polyglutamine-induced caspase-3 activation, cell assay; stronger effect = higher value;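 tested at 10 µM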.
A short description of assay [6]: yeast 75Q aggregation reduction – 75Q-TubU reporter (AID 1593). The settings on record: Yeast 75Q polyglutamine aggregation reporter.
Assay [7] can be described thus: restoration of touch response, mutant HTT neurons – whole organism, C. elegans mechanosensory neurons, N-terminal huntingtin (AID 1599). The following applies: C. elegans polyQ-huntingtin mechanosensory neurons, stronger effect = higher value.
A short description of assay [8]: blockers of cytochrome c efflux from mitochondria – biochemical, purified mitochondria (AID 1603).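 Further: mouse liver mitochondria challenged with calcium chloride; signal normalized to the plate average as 100%.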 The following applies: stronger effect = lower value.
A short description of assay [9]: polyglutamine aggregate formation blockers (AID 1604). The settings on record: polyglutamine-induced protein aggregation inhibition assay; stronger effect = higher value; tested at 2.5 µM.
Assay [10] is described as follows: glutamate transport activators, MN-1 cells, MN-1 cell line (AID 1612).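 Further: tested at 1 µM final; 0% = mean of DMSO vehicle wells on each plate; positive means more glutamate uptake than control and negative means less.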 The following applies: MN-1 motor neuron cells, stronger effect = higher value.
Assay [11] is described as follows: 75Q-TubH aggregate inhibition, S. cerevisiae, yeast (AID 1616). The settings on record: S. cerevisiae 75Q-TubH polyglutamine aggregation suppression; stronger effect = higher value.
Assay [12] can be described thus: blockers of cellular phospholipid synthesis – cell-based, LOPAC library, screen 4, primary screen (AID 1347384; call rule not given here). The following applies: animal cells, phospholipid biosynthesis inhibition screen; at 10 µM.
Assay [13] is described as follows: compounds altering circadian rhythm period length – cell-based, LOPAC library, luminescence reporter (AID 2774; call rule not given here;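 further: values are relative to mean of DMSO wells on each plate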). The following applies: circadian reporter cells, at 7 µM, actives lie on both sides.
Assay [14] relates to Hepatitis C virus NS3 helicase. Kind of assay: blockers of NS3h binding to ssDNA – biochemical, fluorescence polarization, LOPAC1280 library, primary screen (AID 687035; in the data active means inhibition above about 37%). The settings on record: Purified HCV NS3 helicase, Cy5-dT15 ssDNA binding fluorescence polarization; stronger effect = higher value; concentration not given here.
Assay [15] can be described thus: compounds altering Cy5-DNA-NS3h complex signal – biochemical, LOPAC1280, artefact control for HCV NS3 helicase inhibitor project (AID 687037; call rule not given here). The settings on record: Cy5-DNA-NS3h complex fluorescence interference counterscreen.

SMILES strings stand for the structures. Where “and” joins values, the source holds several entries; their conditions need not be identical. Equal values may be shown once. For some assays here: Entries with a potency or affinity are not part of this list. Calls of active or inactive are those of the source.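 How the source made its calls, unless noted: active means thallium flux through the channel raised or lowered by more than 3 SD from vehicle-only wells, actives on both sides; inactive means the rest.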

Calcium-activated potassium channel subunit alpha-1 (Homo sapiens) + Leucine-rich repeat-containing protein 26 (Homo sapiens), sequence (Q2I0M4 whole entry, looked up, one chain of several): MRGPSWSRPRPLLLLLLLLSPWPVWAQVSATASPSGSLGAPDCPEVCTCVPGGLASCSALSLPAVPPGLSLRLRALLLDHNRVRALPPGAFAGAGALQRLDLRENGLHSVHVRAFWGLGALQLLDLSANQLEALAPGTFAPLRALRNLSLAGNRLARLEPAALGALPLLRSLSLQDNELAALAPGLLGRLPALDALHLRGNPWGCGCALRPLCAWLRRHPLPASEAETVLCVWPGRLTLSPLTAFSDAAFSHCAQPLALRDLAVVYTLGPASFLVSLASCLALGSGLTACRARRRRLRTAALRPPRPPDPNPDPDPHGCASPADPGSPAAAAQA

As usually defined, the inhibition is the drop in the measured response relative to a control, in per cent. For `COCCCOc1ccnc(CS(=O)c2nc3ccccc3[nH]2)c1C` (stereo not given), the inhibition in assay [1] is -6.33% (inactive); in assay [2] it was 0.39% (inactive). Moreover, in assay [3], the fluorescence ratio is 0.94 (inactive).
Take `Clc1ccccc1CN1CCc2sccc2C1`: the log fold change Tl+ flux is -0.26 (active) with F380Y; -0.214 (active) with F380Y/beta2Delta; -0.00222 (inactive) in [4]; -0.105 (inactive) in the assay on R275C; -0.145 (active) in the assay with R275C/beta1; -0.13 (active) in the assay on R275C/beta2Delta.
For the compound `O=C(O)c1cn(C2CC2)c2cc(N3CCNCC3)c(F)cc2c1=O`, in assay [5], the inhibition is 8.05%. The score in assay [6] came out at 1.22. This compound registered a rescue above control in assay [7] of 13.4. Moreover, the cytochrome c release ratio in [8] came out at 1.03. Also, the inhibition of aggregation in [9] amounted to 20.6%. In addition, the glutamate uptake change in [10] is -1.59%. Also, the aggregation suppression score in assay [11] came to 1.3.
With `CC(C)c1c(C(=O)Nc2ccccc2)c(-c2ccccc2)c(-c2ccc(F)cc2)n1CC[C@@H](O)C[C@@H](O)CC(=O)O`, the compound was classed as inactive in [12].
Take `C[N+]1(C)CCC(OC(=O)C(O)(c2ccccc2)C2CCCC2)C1` (stereo not given): the inhibition is 2.77% (inactive) and 0.45% (inactive) in assay [1]; 1.44% (inactive) and 1.81% (inactive) in assay [2]. For the same compound, in assay [3], the fluorescence ratio is 1.05 (inactive) and 1 (inactive). Further, the log fold change Tl+ flux in the assay on F380Y is -0.0314 (inactive) and -0.0508 (inactive); in the assay on F380Y/beta2Delta, 0.0168 (inactive) and -0.0515 (inactive); in [4] it was -0.0241 (inactive) and -0.0355 (inactive); with R275C, -0.0259 (inactive) and -0.0857 (inactive); in the assay on R275C/beta1, 0.0143 (inactive) and 0.0309 (inactive); in the assay with R275C/beta2Delta it was 0.0449 (inactive) and -0.0318 (inactive).
On to `CC(C)(C(=O)O)c1ccc(C(O)CCCN2CCC(C(O)(c3ccccc3)c3ccccc3)CC2)cc1` (stereo not given), for which the period change in assay [13] was 0.08 h (inactive). Moreover, the inhibition in assay [14] is -1% (inactive); in [1], -4.09% (inactive); in [2], 1.05% (inactive). Moreover, the fluorescence ratio (interference) in assay [15] was 1.1 (inactive). Also, the fluorescence ratio in [3] was 1.04 (inactive). The result in [12] was inactive. Also, the log fold change Tl+ flux in the assay on F380Y is -0.178 (active); in the assay on F380Y/beta2Delta it was -0.00892 (inactive); in [4] it was 0.0201 (inactive); in the assay with R275C, 0.00746 (inactive); in the assay on R275C/beta1, -0.0122 (inactive); with R275C/beta2Delta, -0.0184 (inactive).
`CC(C)(C)c1ccc(C(O)CCCN2CCC(C(O)(c3ccccc3)c3ccccc3)CC2)cc1` (stereo not given): the inhibition in assay [5] was 70.6%; in assay [14], -3% (inactive). In assay [6], this compound registered a score of 0.48. Moreover, the cytochrome c release ratio in [8] worked out at 4.87. Also, in assay [9], the inhibition of aggregation was 4.76%. Besides, in [10], the glutamate uptake change was -7.35%. In [11], the aggregation suppression score was 0.868. Moreover, the period change in assay [13] was 0.22 h (inactive). Besides, in assay [15], the fluorescence ratio (interference) is 0.9 (inactive). Further, the outcome in assay [12] was inactive.
As for `O=C(O)COCCN1CCN(C(c2ccccc2)c2ccc(Cl)cc2)CC1` (stereo not given), the inhibition in assay [14] was -1% (inactive); in [1], -12.3% (inactive); in [2], -1.24% (inactive). Further, the fluorescence ratio (interference) in [15] is 1 (inactive). In addition, the fluorescence ratio in assay [3] was 1.01 (inactive). The result in [12] was inactive. The log fold change Tl+ flux in the assay on F380Y is 0.0594 (inactive); with F380Y/beta2Delta, 0.0743 (active); in assay [4], 0.0148 (inactive); in the assay on R275C, 0.0304 (inactive); in the assay on R275C/beta1, 0.109 (inactive); in the assay on R275C/beta2Delta, 0.056 (inactive).
Regarding `CC(C)(C)CC(C)(C)c1ccc(OCCOCC[N+](C)(C)Cc2ccccc2)cc1`, in [5], the inhibition was determined as 70.8%. Also, the score in assay [6] is -0.06. The compound also had a rescue above control in assay [7] of 0. For the same compound, the cytochrome c release ratio in assay [8] is 15.9. For the same compound, in assay [9], the inhibition of aggregation worked out at 58.6%. In addition, in [10], the glutamate uptake change was -11.3%. This compound also yielded an aggregation suppression score in assay [11] of -0.0343.
For `CC(C)n1c(/C=C/[C@@H](O)C[C@@H](O)CC(=O)O)c(-c2ccc(F)cc2)c2ccccc21`, the inhibition is -2.27% (inactive) in assay [1] and 2.57% (inactive) in [2]. Besides, the fluorescence ratio in [3] is 1.03 (inactive). For the same compound, the log fold change Tl+ flux is 0.0848 (inactive) in the assay with F380Y; 0.0465 (inactive) in the assay with F380Y/beta2Delta; 0.11 (active) in assay [4]; -0.0365 (inactive) in the assay on R275C; 0.145 (active) in the assay on R275C/beta1; 0.135 (active) with R275C/beta2Delta.
Consider `CN1[C@@H]2CC(OC(=O)[C@H](CO)c3ccccc3)C[C@H]1[C@@H]1O[C@@H]12` (stereo not given in full), for which the inhibition in assay [1] is -1.98% (inactive); in [2], 1.44% (inactive). Also, in [3], the fluorescence ratio was 0.9 (inactive).
With `O=C(NCC1CCCCN1)c1cc(OCC(F)(F)F)ccc1OCC(F)(F)F` (stereo not given), in [13], the period change was 0.075 h (inactive). For the same compound, the inhibition in [1] is -15% (inactive); in assay [2], 19.4% (inactive). Moreover, the fluorescence ratio in assay [3] is 0.81 (inactive).
Take `Cc1ccc(/C(=C\CN2CCCC2)c2ccccn2)cc1`: the inhibition in assay [5] is 21.1%; in assay [14], 1% (inactive). This compound registered a score in [6] of 1.45. In [7], this compound returned a rescue above control of -10.7. The cytochrome c release ratio in assay [8] was 1.11. The compound further registered an inhibition of aggregation in [9] of 23.8%. The glutamate uptake change in assay [10] was -7.2%. For the same compound, the aggregation suppression score in assay [11] was 0.939. The period change in assay [13] is 0.045 h (inactive). Besides, in [15], the fluorescence ratio (interference) was 1 (inactive). For the same compound, the outcome in [12] was inactive.

Source of the values: PubChem BioAssay.
